Data from PubChem BioAssay AID1159580 (chemical genetic matrix, 2015).
Several values for one entry are separate records, joined by “and”; a condition that tells them apart may be missing. Equal entries are not always repeated. The campaign covered roughly 5,500 compounds. About 2,000 (36%) were called active. Not shown: some 18% with an inconclusive outcome. Rule as the data show it: active = normalized growth mostly below about 0.91 (no sharp cut-off); inconclusive = no clear call, values can overlap the other calls; inactive = mostly above about 0.92. Some of the results follow.

Assay: chemical genetic growth profiling, strain panel (AID 1159580);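 also: tested at 20 µM; growth read once vehicle control cultures reached saturation at 30 °C; 1 = growth at the plate median or of vehicle wells; lower values mean less growth of the strain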
Conditions: S. cerevisiae deletion strains, growth OD

Measured: normalized growth

NC[C@H]1O[C@H](O[C@H]2C(O[C@@H]3O[C@H](CO)[C@@H](O)[C@H]3O)[C@@H](O)[C@H](N)C[C@@H]2N)[C@H](N)[C@@H](O)[C@@H]1O (some centres not stated)
inactive: locus YAL013W, strain DEP1, hits give low values 1 | locus YAL021C, strain ccr4, hits give low values 1.02 | locus YAL026C, strain drs2, hits give low values 0.998 | locus YAL030W, strain snc1, hits give low values 0.994 | locus YBL061C, strain skt5, hits give low values 0.997 | locus YBR009C, strain hhf1, hits give low values 0.975 | locus YBR021W, strain FUR4, hits give low values 0.969 | locus YBR023C, strain chs3, hits give low values 0.995 | locus YBR171W, strain sec66, hits give low values 0.992 | locus YBR229C, strain ROT2, hits give low values 0.99 | locus YBR231C, strain swc5, hits give low values 0.998 | locus YBR279W, strain paf1, hits give low values 0.999 | locus YCL011C, strain gbp2, hits give low values 1 | locus YCL016C, strain dcc1, hits give low values 0.996 | locus YCL029C, strain bik1, hits give low values 0.987 | locus YCL061C, strain MRC1, hits give low values 0.989 | locus YCL069W, strain vba3, hits give low values 0.997 | locus YCR088W, strain abp1, hits give low values 0.998 | locus YDL005C, strain med2, hits give low values 1.01 | locus YDL035C, strain GPR1, hits give low values 1.01 | locus YDL040C, strain nat1, hits give low values 0.983 | locus YDL074C, strain BRE1, hits give low values 0.985 | locus YDL101C, strain DUN1, hits give low values 0.987 | locus YDL134C, strain PPH21, hits give low values 0.988 | locus YDL185W, strain tfp1, hits give low values 0.983 | locus YDL192W, strain arf1, hits give low values 0.996 | locus YDR001C, strain nth1, hits give low values 0.989 | locus YDR069C, strain doa4, hits give low values 0.99 | locus YDR101C, strain arx1, hits give low values 0.972 | locus YDR137W, strain rgp1, hits give low values 1.02 | locus YDR150W, strain NUM1, hits give low values 1 | locus YDR159W, strain sac3, hits give low values 0.982 | locus YDR162C, strain NBP2, hits give low values 1 | locus YDR195W, strain ref2 0.939 | locus YDR297W, strain sur2, hits give low values 0.99 | locus YDR318W, strain mcm21, hits give low values 0.996 | locus YDR334W, strain swr1, hits give low values 0.997 | locus YDR335W, strain msn5, hits give low values 0.994 | locus YDR388W, hits give low values 0.992 | locus YDR392W, strain spt3, hits give low values 0.918 | locus YDR502C, strain sam2, hits give low values 0.998 | locus YEL003W, strain gim4, hits give low values 1 | locus YEL037C, strain rad23, hits give low values 0.995 | locus YEL061C, strain CIN8 (second series), hits give low values 0.991 | locus YEL061C, strain CIN8, hits give low values 0.999 | locus YER015W, strain faa2, hits give low values 0.998 | locus YER016W, strain bim1, hits give low values 0.993 | locus YER110C, hits give low values 0.993 | locus YER111C, strain swi4, hits give low values 0.977 | locus YER155C, strain BEM2 (second series), hits give low values 0.974 | locus YER155C, strain BEM2, hits give low values 0.957 | locus YER167W, strain BCK2, hits give low values 1 | locus YFR010W, strain ubp6, hits give low values 0.999 | locus YGL078C, strain dbp3, hits give low values 0.988 | locus YGL086W, strain mad1, hits give low values 0.994 | locus YGL167C, strain pmr1, hits give low values 0.992 | locus YGL173C, strain kem1, hits give low values 1 | locus YGL227W, strain vid30, hits give low values 0.989 | locus YGL240W, strain doc1, hits give low values 0.991 | locus YGL248W, strain PDE1, hits give low values 0.994 | locus YGL253W, strain hxk2, hits give low values 0.985 | locus YGR078C, strain PAC10, hits give low values 0.994 | locus YGR135W, strain pre9, hits give low values 0.985 | locus YGR229C, strain SMI1, hits give low values 1.03 | locus YGR252W, strain gcn5, hits give low values 1.08 | locus YHR013C, strain ard1, hits give low values 0.976 | locus YHR027C, strain rpn1, hits give low values 1 | locus YHR030C, strain SLT2, hits give low values 0.994 and 0.986 | locus YHR079C, strain IRE1 (second series), hits give low values 0.983 | locus YHR079C, strain IRE1, hits give low values 0.993 | locus YHR094C, strain hxt1, hits give low values 0.99 | locus YHR129C, strain ARP1, hits give low values 0.986 | locus YHR142W, strain chs7, hits give low values 1.01 | locus YHR200W, strain rpn10, hits give low values 0.989 | locus YIL066C, strain RNR3, hits give low values 0.991 | locus YIL073C, strain SPO22, hits give low values 1.01 | locus YIL125W, strain kgd1, hits give low values 1 | locus YIR030C, strain dcg1, hits give low values 0.988 | locus YJL092W, strain hpr5, hits give low values 0.994 | locus YJL095W, strain BCK1 (second series), hits give low values 0.995 | locus YJL095W, strain BCK1, hits give low values 0.984 and 1.02 | locus YJL115W, strain asf1, hits give low values 0.995 | locus YJL129C, strain trk1, hits give low values 1 | locus YJL134W, strain LCB3, hits give low values 0.992 | locus YJL154C, strain vps35, hits give low values 0.986 | locus YJL164C, strain tpk1, hits give low values 1 | locus YJL166W, strain qcr8, hits give low values 1.01 | locus YJL168C, strain set2, hits give low values 0.986 | locus YJL187C, strain SWE1 (second series), hits give low values 0.991 | locus YJL187C, strain SWE1, hits give low values 0.997 | locus YJR043C, strain POL32, hits give low values 0.994 | locus YJR066W, strain TOR1, hits give low values 0.93
